Out of some 5,500 compounds screened, about 2,000 (36%) were called active. About 18% were inconclusive and are not listed. No stated cut-off is given here; in the data, active means normalized growth mostly below about 0.91 (no sharp cut-off); inconclusive means no clear call, values can overlap the other calls; inactive means mostly above about 0.92. The list shows a part of the results.
Experiment: chemical genetic growth profiling, strain panel (AID 1159580);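 further: tested at 20 µM; growth read once vehicle control cultures reached saturation at 30 °C; 1 = growth at the plate median or of vehicle wells; lower values mean less growth of the strain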
Conditions: growth OD
[1] = S. cerevisiae deletion strains, locus YBR021W, strain FUR4, active compounds read low
[2] = S. cerevisiae deletion strains, locus YBR229C, strain ROT2, active compounds read low
[3] = S. cerevisiae deletion strains, locus YCL029C, strain bik1, active compounds read low
[4] = S. cerevisiae deletion strains, locus YDL035C, strain GPR1, active compounds read low
[5] = S. cerevisiae deletion strains, locus YDL074C, strain BRE1, active compounds read low
[6] = S. cerevisiae deletion strains, locus YDL101C, strain DUN1, active compounds read low
[7] = S. cerevisiae deletion strains, locus YDL185W, strain tfp1, active compounds read low
[8] = S. cerevisiae deletion strains, locus YDL192W, strain arf1, active compounds read low
[9] = S. cerevisiae deletion strains, locus YDR101C, strain arx1, active compounds read low
[10] = S. cerevisiae deletion strains, locus YDR162C, strain NBP2, active compounds read low
[11] = S. cerevisiae deletion strains, locus YDR318W, strain mcm21, active compounds read low
[12] = S. cerevisiae deletion strains, locus YDR388W, active compounds read low
[13] = S. cerevisiae deletion strains, locus YDR502C, strain sam2, active compounds read low
[14] = S. cerevisiae deletion strains, locus YER110C, active compounds read low
[15] = S. cerevisiae deletion strains, locus YER155C, strain BEM2, active compounds read low
[16] = S. cerevisiae deletion strains, locus YER167W, strain BCK2, active compounds read low
[17] = S. cerevisiae deletion strains, locus YGL078C, strain dbp3, active compounds read low
[18] = S. cerevisiae deletion strains, locus YGL086W, strain mad1, active compounds read low
[19] = S. cerevisiae deletion strains, locus YGL248W, strain PDE1, active compounds read low
[20] = S. cerevisiae deletion strains, locus YGR135W, strain pre9, active compounds read low
[21] = S. cerevisiae deletion strains, locus YGR252W, strain gcn5, active compounds read low
[22] = S. cerevisiae deletion strains, locus YHR030C, strain SLT2, active compounds read low
[23] = S. cerevisiae deletion strains, locus YHR079C, strain IRE1 (second series), active compounds read low
[24] = S. cerevisiae deletion strains, locus YHR094C, strain hxt1, active compounds read low
[25] = S. cerevisiae deletion strains, locus YHR129C, strain ARP1, active compounds read low
[26] = S. cerevisiae deletion strains, locus YHR200W, strain rpn10, active compounds read low
[27] = S. cerevisiae deletion strains, locus YIL066C, strain RNR3, active compounds read low
[28] = S. cerevisiae deletion strains, locus YIL073C, strain SPO22, active compounds read low
[29] = S. cerevisiae deletion strains, locus YIL125W, strain kgd1, active compounds read low
[30] = S. cerevisiae deletion strains, locus YIR030C, strain dcg1, active compounds read low
[31] = S. cerevisiae deletion strains, locus YJL095W, strain BCK1, active compounds read low
[32] = S. cerevisiae deletion strains, locus YJL134W, strain LCB3, active compounds read low
[33] = S. cerevisiae deletion strains, locus YJL168C, strain set2, active compounds read low
[34] = S. cerevisiae deletion strains, locus YJL187C, strain SWE1 (second series), active compounds read low
[35] = S. cerevisiae deletion strains, locus YKL009W, strain mrt4, active compounds read low
[36] = S. cerevisiae deletion strains, locus YKL068W, active compounds read low
[37] = S. cerevisiae deletion strains, locus YKL085W, strain MDH1 (second series), active compounds read low
[38] = S. cerevisiae deletion strains, locus YKL085W, strain MDH1, active compounds read low
[39] = S. cerevisiae deletion strains, locus YKR001C, strain vps1, active compounds read low
[40] = S. cerevisiae deletion strains, locus YLR039C, strain RIC1, active compounds read low
[41] = S. cerevisiae deletion strains, locus YLR058C, strain SHM2, active compounds read low
[42] = S. cerevisiae deletion strains, locus YLR102C, strain apc9, active compounds read low
[43] = S. cerevisiae deletion strains, locus YLR268W, strain sec22, active compounds read low
[44] = S. cerevisiae deletion strains, locus YLR330W, strain CHS5, active compounds read low
[45] = S. cerevisiae deletion strains, locus YLR371W, strain rom2, active compounds read low
[46] = S. cerevisiae deletion strains, locus YLR418C, strain cdc73, active compounds read low
[47] = S. cerevisiae deletion strains, locus YML016C, strain PPZ1, active compounds read low
[48] = S. cerevisiae deletion strains, locus YML032C, strain rad52, active compounds read low
[49] = S. cerevisiae deletion strains, locus YML124C, strain tub3, active compounds read low
[50] = S. cerevisiae deletion strains, locus YMR078C, strain ctf18, active compounds read low
[51] = S. cerevisiae deletion strains, locus YMR223W, strain ubp8, active compounds read low
[52] = S. cerevisiae deletion strains, locus YMR307W, strain GAS1, active compounds read low
[53] = S. cerevisiae deletion strains, locus YNL067W, strain RPL9B, active compounds read low
[54] = S. cerevisiae deletion strains, locus YNL153C, strain GIM3, active compounds read low
[55] = S. cerevisiae deletion strains, locus YNL233W, strain BNI4, active compounds read low
[56] = S. cerevisiae deletion strains, locus YNL250W, strain rad50, active compounds read low
[57] = S. cerevisiae deletion strains, locus YNL271C, strain bni1, active compounds read low
[58] = S. cerevisiae deletion strains, locus YNL298W, strain CLA4, active compounds read low
[59] = S. cerevisiae deletion strains, locus YNL307C, strain MCK1, active compounds read low
[60] = S. cerevisiae deletion strains, locus YNR052C, strain pop2, active compounds read low
[61] = S. cerevisiae deletion strains, locus YOL012C, strain htz1
[62] = S. cerevisiae deletion strains, locus YOL147C, strain pex11, active compounds read low
[63] = S. cerevisiae deletion strains, locus YOR061W, strain CKA2, active compounds read low
[64] = S. cerevisiae deletion strains, locus YOR069W, strain VPS5, active compounds read low
[65] = S. cerevisiae deletion strains, locus YOR136W, strain idh2, active compounds read low
[66] = S. cerevisiae deletion strains, locus YOR144C, strain elg1, active compounds read low
[67] = S. cerevisiae deletion strains, locus YOR184W, strain ser1, active compounds read low
[68] = S. cerevisiae deletion strains, locus YOR316C, strain cot1, active compounds read low
[69] = S. cerevisiae deletion strains, locus YPL241C, strain CIN2, active compounds read low
[70] = S. cerevisiae deletion strains, locus YPR119W, strain clb2, active compounds read low
[71] = S. cerevisiae deletion strains, locus YPR141C, strain kar3, active compounds read low
[72] = S. cerevisiae deletion strains, locus YPR163C, strain tif3, active compounds read low
[73] = S. cerevisiae deletion strains, locus YPR167C, strain met16, active compounds read low
[74] = S. cerevisiae deletion strains, strain wtn01, active compounds read low

Measured: normalized growth

CC(=O)O[C@H]1CC[C@]2(C)C3=CC(=O)[C@@]4(C)C(C[C@@H]5OC6(OCC(C)CC6Br)[C@@H](C)[C@@H]54)C3CC[C@H]2C1 (some centres undefined)
inactive: S. cerevisiae deletion strains, locus YAL013W, strain DEP1, active compounds read low 1.01 | [1] 0.964 | [2] 0.99 | [3] 0.994 | [4] 1.01 | [5] 1.01 | [6] 0.989 | [7] 0.988 | [8] 0.995 | [9] 1.02 | [10] 1.01 | [11] 0.997 | [12] 0.994 | [13] 0.995 | [14] 0.986 | [15] 0.987 | [16] 0.996 | [17] 0.982 | [18] 1.01 | [19] 0.995 | [20] 0.973 | S. cerevisiae deletion strains, locus YGR229C, strain SMI1, active compounds read low 1.03 | [21] 0.986 | [22] 0.992 | [23] 0.984 | [24] 0.973 | [25] 0.995 | [26] 0.984 | [27] 1 | [28] 1.01 | [29] 0.994 | [30] 0.996 | [31] 0.994 | [32] 0.993 | [33] 0.994 | [34] 0.981 | S. cerevisiae deletion strains, locus YJR043C, strain POL32, active compounds read low 1.02 | S. cerevisiae deletion strains, locus YJR075W, strain HOC1, active compounds read low 0.995 | [35] 1.01 | [36] 0.996 | [39] 0.989 | [40] 0.987 | [41] 0.995 | [42] 0.993 | S. cerevisiae deletion strains, locus YLR262C, strain YPT6, active compounds read low 1.04 | [43] 0.995 | [44] 0.997 | [45] 0.99 | [46] 0.991 | [47] 0.982 | [48] 0.995 | [49] 0.988 | [50] 0.993 | [51] 0.993 | [52] 0.981 | [53] 0.98 | [54] 0.993 | [55] 1.01 | [56] 0.989 | [57] 0.993 | [58] 0.99 | [59] 0.993 | [60] 0.983 | [61] 0.79 | [62] 0.997 | [63] 0.992 | [64] 0.992 | [65] 0.991 | [66] 0.989 | [67] 1.01 | [68] 0.99 | [69] 0.999 | [70] 0.991 | [71] 0.99 | [72] 0.992 | [73] 0.992 | [74] 1.01
active: [37] 1.13 [resistant] | [38] 1.13 [resistant]

CC(=O)O[C@H]1CC[C@]2(C)C3C(=O)[C@@H](OC(C)=O)[C@@]4(C)C(C[C@@H]5O[C@]6(CCC(C)CO6)[C@@H](C)[C@@H]54)C3CC[C@H]2C1 (some centres undefined)
inactive: [1] 1.01 | [2] 0.997 | [3] 0.996 | [4] 1.03 | [5] 1.06 | [6] 0.986 | S. cerevisiae deletion strains, locus YDL134C, strain PPH21, active compounds read low 0.998 | [7] 0.986 | [8] 1 | [9] 1.01 | [10] 1.02 | [11] 0.991 | [12] 0.99 | [13] 0.984 | S. cerevisiae deletion strains, locus YEL061C, strain CIN8, active compounds read low 0.999 | [14] 0.983 | [15] 0.984 | [16] 0.993 | [17] 0.963 | [18] 0.986 | [19] 0.985 | [20] 0.978 | [21] 1.04 | [22] 0.992 | [23] 0.99 | [24] 0.987 | [25] 0.991 | [26] 0.982 | [27] 1.01 | [28] 1.01 | [29] 0.987 | [30] 0.988 | [31] 0.996 | [32] 0.993 | [33] 0.994 | [34] 0.988 | [35] 0.994 | [36] 0.997 | [37] 0.987 | [38] 0.987 | S. cerevisiae deletion strains, locus YKL190W, strain CNB1, active compounds read low 0.998 | [39] 0.982 | [40] 1.05 | [41] 1 | [42] 0.985 | [43] 1.01 | [44] 0.996 | [45] 0.99 | [46] 0.977 | [47] 0.981 | [48] 1.01 | [49] 0.991 | [50] 0.992 | [51] 0.994 | [52] 1 | [53] 0.981 | [54] 0.988 | [55] 0.988 | [56] 0.968 | [57] 0.976 | [58] 0.991 | [59] 0.986 | S. cerevisiae deletion strains, locus YNL322C, strain KRE1, active compounds read low 0.997 | [60] 0.974 | [61] 0.895 | [62] 0.986 | [63] 1 | [64] 0.996 | [65] 0.988 | [66] 0.992 | [67] 1.01 | [68] 0.987 | S. cerevisiae deletion strains, locus YPL055C, strain LGE1, active compounds read low 1.02 | [69] 0.996 | [70] 0.98 | [71] 0.983 | [72] 0.991 | [73] 0.976 | [74] 1.01 | S. cerevisiae strains, strain wild type, active compounds read low 1.01

Source: PubChem BioAssay AID1159580 (chemical genetic matrix, 2015)
